Laboratory results published in ChEMBL document CHEMBL1201862, “PubChem BioAssay data set” (2004).
Out of some 57,000 sequences screened, about 3,700 (6.5%) were called active. Cut-off read from the data, not from the text of the source: active = GI50 up to about 1.1 µM and inactive = higher. A selection follows. Results with a measured potency or affinity are listed apart.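 Compound exposure: 48 hours, 5 concentrations, 96-well plates. GI50 marks 50% less growth.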

System: ACHN
Experiment: NCI tumour cell line growth inhibition, 48 h

Substance | GI50
CISPLATIN, CHEMBL11359 | 1.22 µM
cis-Bis[[(trimethylsilyl)methyl]amino]tetrachloroplatinum(IV), CHEMBL2146191 | 6.25 µM
[Bis(aminomethyl)dimethylsilane]dichloroplatinum (II), CHEMBL2146201 | 12.6 µM
[Bis(aminomethyl)tetramethylenesilane]dichloropaltinum(II), CHEMBL2146205 | 12.3 µM
[Bis(aminomethyl)pentamethylenesilane]dichloropaltinum(II), CHEMBL2146202 | 1.63 µM
mu-(1,7-nanodiamine-N,N')bis-(cis-aminedichloroplatimum (II)), CHEMBL2146215 | 27.8 µM
[Bis(aminomethyl)ethylmethylsilane]tetrachloroplatinum(IV), CHEMBL2146192 | 2.67 µM
[Bis(aminomethyl)pentamethylenesilane]tetrachloropaltinum(IV), CHEMBL2146204 | 1.79 µM
[Bis(aminomethyl)tetramethylenesilane]tetrachloropaltinum(IV), CHEMBL2146189 | 3.69 µM
[Bis(aminomethyl)dimethylsilane]tetrachloroplatinum(IV), CHEMBL2146190 | 4.84 µM
[Bis(aminomethyl)diethylsilane]tetrachloroplatinum(IV), CHEMBL2146203 | 2.99 µM
